Results reported in PubChem BioAssay (Tox21).
“And” between values parts separate entries of the source, which are not always exact repeats. Identical values can stand only once. Records with an inconclusive call do not appear. Where a structure was tested more than once in an assay, its records may differ in their call. The source made the active and inactive calls. Unless noted, calls come from the whole dose curve; as a rule, active = well fitted curve in the direction sought with a large enough effect in the repeat runs; inconclusive = weak or mixed curves; inactive = no such curve, though single readings can be large; an effect the other way counts as inactive or inconclusive.

Assays:
[1] = target: Peroxisome proliferator-activated receptor delta (Homo sapiens) (UniProt Q03181); assay: qHTS assay to identify small molecule agonists of the peroxisome proliferator-activated receptor delta (PPARd) signaling pathway (AID 743212; calls by dose curve;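 note: HEK293H cells with PPARd UAS beta-lactamase reporter GeneBLAzer system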)
Outline: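 Steps: seed PPARd-bla HEK293H cells; incubate 5 h, 37 C, 5% CO2; add compounds in DMSO; incubate, 37 C; add LiveBLAzer B/G FRET substrate; hold 2 h at room temperature; measure fluorescence.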

[2] = qHTS assay to identify small molecule antagonists of the peroxisome proliferator-activated receptor delta (PPARd) signaling pathway - cell viability counter screen (AID 743213); note: nearly all actives have a fitted effect of over 50% in size
Outline: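 PPARd-bla HEK293H cells were treated with compounds plus agonist L165041 (300 nM final) for 17 h at 37 C. Viability was then read in the same wells by CellTiter-Glo luminescence after 30 min at room temperature.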

[3] = target: Peroxisome proliferator-activated receptor delta (Homo sapiens) (UniProt Q03181); assay: qHTS assay to identify small molecule antagonists of the peroxisome proliferator-activated receptor delta (PPARd) signaling pathway (AID 743215; active = well fitted inhibition curve with a large enough effect in the signal ratio in the repeat runs, not every such curve was filed as active; the % refers to the signal ratio;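 note: cells stimulated with agonist L165041 at 300 nM final during compound exposure; series mostly up to about 62 µM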)
Outline: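 Here, a reporter line (HEK293H, beta-lactamase under a UAS) measures PPARd signaling. Compounds are tested against agonist L165041 at 300 nM final concentration over 17 h at 37 C, with fluorescence read after substrate.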

[4] = target: Bile acid receptor (Homo sapiens) (UniProt Q96RI1); assay: qHTS assay to identify small molecule antagonists of the farnesoid-X-receptor (FXR) signaling pathway (AID 743217; active = well fitted inhibition curve with a large enough effect in the signal ratio in the repeat runs, not every such curve was filed as active; the % refers to the signal ratio)
Outline: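 Test compounds are pin-transferred onto FXR-bla HEK 293T cells, then chenodeoxycholic acid is added at 50 uM final. After 16 h at 37 °C, LiveBLAzer B/G substrate is applied for 2 h at room temperature and fluorescence read.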

[5] = qHTS assay to identify small molecule agonists of the farnesoid-X-receptor (FXR) signaling pathway - cell viability counter screen (AID 743218); note: nearly all actives have a fitted effect of over 45% in size; note: potency is the fitted concentration of half-maximal effect
Outline: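 Quantitative HTS counter screen measuring ATP-based viability via CellTiter-Glo luminescence in HEK 293T cells carrying a UAS-driven beta-lactamase reporter, after 16 h compound exposure at 37 C.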

[6] = target: Bile acid receptor (Homo sapiens) (UniProt Q96RI1); assay: qHTS assay to identify small molecule agonists of the farnesoid-X-receptor (FXR) signaling pathway (AID 743220; active = well fitted activation curve with a large enough effect in the signal ratio in the repeat runs, not every such curve was filed as active; the % refers to the signal ratio)
Outline: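 FXR-UAS-bla HEK 293T cells carrying a UAS-driven beta-lactamase reporter were plated for 5 h at 37C/5% CO2, then exposed to DMSO-dissolved Tox21 10K compounds for 16 h at 37C. A LiveBLAzer B/G FRET substrate was loaded for 2 h at room temperature before fluorescence reading.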

[7] = qHTS assay to identify small molecule antagonists of the farnesoid-X-receptor (FXR) signaling pathway - cell viability counter screen (AID 743221; active = well fitted cell-killing curve with a large enough effect in the repeat runs, not every such curve was filed as active; note: nearly all actives have a fitted effect of over 50% in size)
Outline: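 Multiplexed counter screen: viability of FXR-bla HEK 293T cells under agonist stimulation by chenodeoxycholic acid (50 uM, final) and test compound for 16 h at 37 C, measured by CellTiter-Glo luminescence in the reporter wells.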

[8] = target: Vitamin D3 receptor (Homo sapiens) (UniProt P11473); assay: qHTS assay to identify small molecule agonists of the vitamin D receptor (VDR) signaling pathway (AID 743222; calls by dose curve)
Outline: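 Tox21 cell reporter format: VDR-bla line, 16 h compound exposure in 5% CO2 at 37C, then fluorescence intensity after 2 h with LiveBLAzer B/G FRET substrate.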

[9] = target: Vitamin D3 receptor (Homo sapiens) (UniProt P11473); assay: qHTS assay to identify small molecule antagonists of the vitamin D receptor (VDR) signaling pathway (AID 743223; active = well fitted inhibition curve with a large enough effect in the signal ratio in the repeat runs, not every such curve was filed as active; the % refers to the signal ratio)
Outline: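 Cells carrying a VDR-driven beta-lactamase reporter (VDR-bla) were co-treated with compound and 3 nM final 1alpha,25-dihydroxyvitamin D3 for 16 h at 37C; reporter activity was measured as FRET substrate fluorescence after 2 h at room temperature.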

[10] = qHTS assay to identify small molecule agonists of the vitamin D receptor (VDR) signaling pathway - cell viability counter screen (AID 743224); note: nearly all actives have a fitted effect of over 50% in size; note: potency is the fitted concentration of half-maximal effect; for activity change, negative = cytotoxicity: series mostly up to about 63 µM
Outline: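 CellTiter-Glo viability readout on VDR-bla cells, measured after 16 h of compound treatment at 37C in the same wells.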
% is set by controls: 0 for no effect and ±100 for the full control effect.

Chain of Vitamin D3 receptor (Homo sapiens) (P11473 whole entry, looked up): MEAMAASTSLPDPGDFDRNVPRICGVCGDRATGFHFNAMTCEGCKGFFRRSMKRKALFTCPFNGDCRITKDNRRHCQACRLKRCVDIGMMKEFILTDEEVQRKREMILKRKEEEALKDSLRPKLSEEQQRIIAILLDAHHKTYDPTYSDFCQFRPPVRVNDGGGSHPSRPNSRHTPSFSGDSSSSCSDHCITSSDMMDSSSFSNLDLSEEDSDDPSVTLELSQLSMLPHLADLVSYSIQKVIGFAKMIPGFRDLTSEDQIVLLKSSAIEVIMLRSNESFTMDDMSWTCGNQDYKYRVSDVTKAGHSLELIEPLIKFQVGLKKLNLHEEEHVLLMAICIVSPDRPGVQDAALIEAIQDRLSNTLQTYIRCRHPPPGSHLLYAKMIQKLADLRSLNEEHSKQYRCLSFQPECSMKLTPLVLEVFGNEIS
Chain of Bile acid receptor (Homo sapiens) (Q96RI1 whole entry, looked up): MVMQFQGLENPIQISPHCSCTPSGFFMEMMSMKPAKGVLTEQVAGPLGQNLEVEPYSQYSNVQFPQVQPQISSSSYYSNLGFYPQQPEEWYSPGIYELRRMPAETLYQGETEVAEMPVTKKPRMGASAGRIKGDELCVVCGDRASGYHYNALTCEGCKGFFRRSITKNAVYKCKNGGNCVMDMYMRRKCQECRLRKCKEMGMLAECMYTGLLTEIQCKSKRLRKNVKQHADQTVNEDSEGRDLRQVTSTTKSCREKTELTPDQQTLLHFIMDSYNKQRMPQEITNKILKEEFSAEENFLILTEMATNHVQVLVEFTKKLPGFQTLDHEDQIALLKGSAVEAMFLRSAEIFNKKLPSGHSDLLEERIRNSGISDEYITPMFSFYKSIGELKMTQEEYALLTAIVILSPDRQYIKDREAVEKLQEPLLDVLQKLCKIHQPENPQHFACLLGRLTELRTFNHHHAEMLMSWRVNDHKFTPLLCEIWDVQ
Chain of Peroxisome proliferator-activated receptor delta (Homo sapiens) (Q03181 whole entry, looked up): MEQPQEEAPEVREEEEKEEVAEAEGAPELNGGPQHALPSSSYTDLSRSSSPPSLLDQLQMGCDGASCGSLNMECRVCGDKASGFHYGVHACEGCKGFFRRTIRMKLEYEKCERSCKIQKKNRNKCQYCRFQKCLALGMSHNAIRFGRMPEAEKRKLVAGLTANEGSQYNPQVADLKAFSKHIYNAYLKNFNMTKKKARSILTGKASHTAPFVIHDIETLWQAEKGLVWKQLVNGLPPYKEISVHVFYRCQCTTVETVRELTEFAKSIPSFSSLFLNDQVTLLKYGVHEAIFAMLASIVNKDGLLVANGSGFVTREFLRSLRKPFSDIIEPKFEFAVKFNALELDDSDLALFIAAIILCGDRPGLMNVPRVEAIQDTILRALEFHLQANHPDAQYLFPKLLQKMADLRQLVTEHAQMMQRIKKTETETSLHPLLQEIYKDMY

CCCC(=O)Cl
inactive: outcome [1] | Potency [2] | Potency [3] | Potency [4] | Potency [5] | outcome [6] | Potency [7] | outcome [8] | outcome [9] | Potency [10]

CC(Cl)Cl
inactive: outcome [1] | Potency [2] | Potency [3] | Potency [4] | Potency [5] | outcome [6] | Potency [7] | outcome [8] | outcome [9]

O=C(O)c1ccccc1C(=O)Nc1cccc2ccccc12
inactive: outcome [1] | Potency [2] | Potency [3] | Potency [4] | Potency [5] | outcome [6] | Potency [7] | outcome [8] | outcome [9] | Potency [10]

Nc1nc(N)nc(N)n1
inactive: outcome [1] | Potency [2] | Potency [3] | Potency [4] | Potency [5] | outcome [6] | Potency [7] | outcome [8] | outcome [9]

CC1C(=O)C[C@]2(C(C)C)C[C@H]12 (stereo partly specified)
inactive: outcome [1] | Potency [2] | Potency [3] | Potency [4] | Potency [5] | outcome [6] | Potency [7] | outcome [8] | outcome [9] | Potency [10]

CCCCCCCCCCOC(=O)c1ccccc1C(=O)OCCCCCCCCCC
inactive: outcome [1] | Potency [2] | Potency [3] | Potency [4] | outcome [6] | Potency [7] | Potency [10]

Clc1cccc(SC2CCNCC2)n1
inactive: outcome [1] | Potency [2] | Potency [3] | Potency [4] | Potency [5] | outcome [6] | Potency [7] | outcome [9] | Potency [10]

C(=NC1CCCCC1)=NC1CCCCC1
active: Potency [5] 11 µM
inactive: outcome [1] | Potency [2] | outcome [6] | outcome [8] | outcome [9]
inactive and 24.5 µM (active): Potency [10]

C=CC(=O)OCC(C)C
inactive: outcome [1] | Potency [2] | Potency [3] | Potency [5] | Potency [7] | outcome [8] | outcome [9] | Potency [10]

Cc1cc(=O)[nH]o1
inactive: outcome [1] | Potency [2] | Potency [3] | Potency [10]

CCO[C@H]1O[C@@H]2OC3(C)CC[C@H]4[C@H](C)CC[C@@H]([C@H]1C)[C@@]24OO3
inactive: outcome [1] | Potency [2] | Potency [4] | Potency [5] | outcome [6] | Potency [7] | outcome [8] | outcome [9] | Potency [10]

CCOC(=O)COc1cc(-c2nn(C)c(OC(F)F)c2Cl)c(F)cc1Cl
inactive: outcome [1] | Potency [2] | Potency [3] | outcome [8] | outcome [9]

C=CC(=O)OC(C)(C)C
inactive: outcome [1] | Potency [2] | Potency [3] | Potency [5] | Potency [7] | outcome [8] | Potency [10]

O=NN1CCNCC1
inactive: outcome [1] | Potency [2] | Potency [3] | Potency [7] | outcome [8] | outcome [9]

CCCCN(N=O)C(=N)N[N+](=O)[O-]
inactive: outcome [1] | Potency [2] | Potency [3] | Potency [5] | Potency [7] | outcome [8] | outcome [9] | Potency [10]

CN1C(=O)NC(=O)C(C)(C2=CCCCC2)C1=O (stereo unspecified)
inactive: outcome [1] | Potency [2] | Potency [3] | Potency [5] | Potency [7] | Potency [10]

CCN(C)N=O
inactive: outcome [1] | Potency [2] | Potency [3] | Potency [5] | Potency [7] | outcome [8] | outcome [9] | Potency [10]

CNC(C)Cc1ccccc1OC (stereo unspecified)
inactive: outcome [1] | Potency [2] | Potency [3] | Potency [7] | outcome [8] | outcome [9] | Potency [10]

Cl/C=C\Cl
inactive: outcome [1] | Potency [2] | Potency [3] | Potency [5] | Potency [7] | outcome [8] | outcome [9] | Potency [10]

C#CCOC(C(=O)OCCN(C)C)(c1ccccc1)c1ccccc1
inactive: outcome [1] | Potency [2] | Potency [3] | Potency [5] | outcome [8]

NCC(CC(=O)O)c1ccc(Cl)cc1 (stereo unspecified)
inactive: activation [1] 1.99% [at 0.55 µM] | viability change, negative = cytotoxic [2] -11.6% [at 0.575 µM] | ratio activity, negative = inhibition [3] -0.236% [at 0.575 µM] | viability change, negative = cytotoxic [5] 0.276% [at 0.55 µM] | activity change, negative = cytotoxicity [7] 3.53% [at 0.55 µM] | activity change, negative = cytotoxicity [10] 15.2% [at 0.55 µM]

Brc1ccc(Oc2ccccc2)cc1
inactive: outcome [1] | Potency [2] | Potency [3] | Potency [5] | Potency [7] | outcome [8] | outcome [9]

C=CCCl
inactive: outcome [1] | Potency [2] | Potency [3] | Potency [5] | Potency [7] | outcome [8] | Potency [10]

CNP(=O)(OC)Oc1ccc(C(C)(C)C)cc1Cl (stereo unspecified)
inactive: outcome [1] | Potency [2] | Potency [3] | Potency [5] | Potency [7] | outcome [8] | outcome [9]

CCOP(O)OCC
inactive: outcome [1] | Potency [2] | Potency [3] | Potency [5] | Potency [7] | outcome [8] | outcome [9]

Brc1ccccc1
inactive: outcome [1] | Potency [2] | Potency [3] | Potency [5] | Potency [7] | outcome [8] | Potency [10]

COP(=O)(OC)O/C(=C/Cl)c1cc(Cl)c(Cl)cc1Cl
inactive: outcome [1] | Potency [2] | Potency [4] | Potency [5] | outcome [6] | Potency [7]

CC(=O)[C@H]1CC[C@H]2[C@@H]3CC[C@H]4C[C@](C)(O)CC[C@]4(C)[C@H]3CC[C@]12C
inactive: outcome [1] | Potency [2] | Potency [3] | Potency [5] | Potency [7] | Potency [10]

ClCc1ccccc1
inactive: outcome [1] | Potency [2] | Potency [3] | Potency [5] | Potency [7] | outcome [8] | outcome [9] | Potency [10]

CCCN(CCCl)c1c([N+](=O)[O-])cc(C(F)(F)F)cc1[N+](=O)[O-]
inactive: outcome [1] | Potency [2] | Potency [4] | Potency [5] | outcome [6] | Potency [7] | outcome [8] | outcome [9]
